# Source: PubChem BioAssay AID686978 (National Center for Advancing Translational Sciences (NCATS), 2013)
# Where “and” joins values, the source holds several entries; their conditions need not be identical. Equal values may be shown once. Among all 420,000 compounds or so, about 64,000 (15%) were called active. Roughly 27% stayed inconclusive and do not appear here. The call rests on the fitted dose curve; in most records, active means well fitted inhibition curve with a large enough effect; inconclusive means small, poorly fitted or top-dose-only effect; inactive means flat fitted curve, though single readings scatter. Only a sample is shown. A structure can be active in one record and inactive in another.
# Experiment: qHTS for Inhibitors of human tyrosyl-DNA phosphodiesterase 1 (TDP1): qHTS in cells in absence of CPT; further: nearly all actives have a fitted effect of over 55% in size
# Conditions: DT40 Tdp1-/- hTDP1 cells, no CPT, ATP luminescence, 48 h; activity change, negative = growth inhibition: at 46.2 µM (top of the series)
# Method in brief: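 Stably hTDP1-transfected Tdp1-null chicken DT40 cells were treated with library compounds minus camptothecin and grown for at least 48 hr at 37 °C, after which cellular ATP was quantified by luminescence.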
# On the % scale 0 is the no-effect control and ±100 the full control effect; potency means the concentration at half of the fitted maximal effect.
SMILES,"activity change, negative = growth inhibition",Potency
N/C(=N\c1nc2ccccc2o1)NC(=O)C(Cc1ccccc1)N1C(=O)c2ccccc2C1=O (centres undefined),-28.8% (inactive),
O=C(CN1CCN(Cc2ccccc2)CC1)NC(c1ccccc1)c1ccccc1,,23.1 µM (active)
O=C(C[C@H]1C(=O)N(c2ccc(F)c(F)c2)C[C@@H]1Cc1ccccc1)Nc1ccccc1,,inactive and 15.8 µM (active)
O=C(NCCc1ccc(Cl)cc1)C1CC(=O)N(C2CCCCC2)C1 (centres undefined),-11.3% (inactive),
CN(C(=O)c1cccc(NC(=O)Cc2cccc(NC(=O)C3CCCN(C(=O)C4CC4)C3)c2)c1)C1CCC1 (centres undefined),-29.4% (inactive),
COC(=O)c1ccccc1NC(=O)Cn1c(=O)n(-c2cccc(C(F)(F)F)c2)c(=O)c2c(C)c(C)sc21,-15.7% (inactive),
COc1cc(/C=N/Nc2nn3cnnc3c3ccccc23)cc(OC)c1OC,,16.4 µM (active)
O=C(COc1ccc(S(=O)(=O)N2CCOCC2)cc1Cl)N1CCOCC1,-24.9% (inactive),
O=C(CCc1ccccc1)Nc1ccnn1C1CCN(Cc2ccc(OCCO)cc2)CC1,18.5% (inactive),
COc1ccc(CC(=O)Nc2ccccc2NC(=O)c2ccco2)cc1OC,-8.13% (inactive),
S=c1[nH]nc(-c2cccnc2)n1/N=C/C(Cl)=C\c1ccccc1,,23.1 µM (active)
Cc1ccc(S(=O)(=O)N(C)C)cc1NC(=O)c1ccc(-n2cncn2)c([N+](=O)[O-])c1,2.95% (inactive),
COc1ccc(-n2c(O)c(C=NCC(c3ccco3)N3CCCC3)c3ccccc3c2=O)cc1OC (centres undefined),-12.9% (inactive),
O=C1CSC(c2cccc(F)c2)N1c1ccc(O)cc1 (centres undefined),-4.22% (inactive),
Cc1ccc(N)cc1-n1c(C)ccc1C,-17.2% (inactive),
CCc1cccc(C)c1NS(=O)(=O)c1c(C)nc2sccn2c1=O,-19.2% (inactive),
O=C(CC1(O)C(=O)N(CN2CCOCC2)c2ccccc21)c1ccccc1 (centres undefined),-27.9% (inactive),
Cc1cc2nc(-c3ccco3)c(Cc3cccc(F)c3)n2c(C)c1Br,,16.4 µM (active)
CC(=O)Nc1ccc2c3c(ccc([N+](=O)[O-])c13)CC2,1.18% (inactive),
Cc1nc(SCC(=O)N2CCN(c3ccccc3)CC2)[nH]c(=O)c1C,-8.2% (inactive),
CCc1ccc(NC2Nc3cc(C)nn3S2)cc1 (centres undefined),-0.765% (inactive),
CCN1CCN(c2nc(Nc3cccc(F)c3)nc(N)c2[N+](=O)[O-])CC1,,inactive
O=C(CSc1nnc(-c2ccncc2)o1)NCc1ccc(Cl)cc1,-3.3% (inactive),
COc1ccc([N+](=O)[O-])cc1NCC(=O)c1ccc(C)cc1,-24.8% (inactive),
Oc1ccc(CN2CCN(c3ncccn3)CC2)cc1,0.422% (inactive),
CCc1ccccc1NC(=O)/C(=C/c1ccccc1)c1ccccc1,,23.1 µM (active)
Cc1nnc2n1N=C(c1ccccc1)CS2,-0.421% (inactive),
CC(NC(=O)c1cc2c(=O)n3ccccc3nc2n(C(C)C)c1=N)c1ccccc1 (centres undefined),,18.4 µM (active)
CCOC(=O)CN1C(C(=O)c2ccccc2)=C(OC(=O)C(C)(C)C)c2ccccc2S1(=O)=O,,14.6 µM (active)
